# Assay results taken from PMC7862700, “An all-to-all approach to the identification of sequence-specific readers for epigenetic DNA modifications on cytosine”.
# Legend:
# Assay in all cases: DAPPL (digital affinity profiling via proximity ligation, sequencing); 10 mM Tris-HCl pH 7.5, 50 mM NaCl, 1 mM DTT, 4% glycerol, room temperature, 30 min; GST-TFs on glutathione beads, 16-mer random dsDNA library, 0.1% formaldehyde crosslink after washing; high values mean tight binding
# Details in all cases: protein: recombinant; tags: N-terminal GST; dsDNA, one strand shown
# ERF = biological target: T1, ERF (Homo sapiens, UniProt P50548 1-548)
# T1 sequence: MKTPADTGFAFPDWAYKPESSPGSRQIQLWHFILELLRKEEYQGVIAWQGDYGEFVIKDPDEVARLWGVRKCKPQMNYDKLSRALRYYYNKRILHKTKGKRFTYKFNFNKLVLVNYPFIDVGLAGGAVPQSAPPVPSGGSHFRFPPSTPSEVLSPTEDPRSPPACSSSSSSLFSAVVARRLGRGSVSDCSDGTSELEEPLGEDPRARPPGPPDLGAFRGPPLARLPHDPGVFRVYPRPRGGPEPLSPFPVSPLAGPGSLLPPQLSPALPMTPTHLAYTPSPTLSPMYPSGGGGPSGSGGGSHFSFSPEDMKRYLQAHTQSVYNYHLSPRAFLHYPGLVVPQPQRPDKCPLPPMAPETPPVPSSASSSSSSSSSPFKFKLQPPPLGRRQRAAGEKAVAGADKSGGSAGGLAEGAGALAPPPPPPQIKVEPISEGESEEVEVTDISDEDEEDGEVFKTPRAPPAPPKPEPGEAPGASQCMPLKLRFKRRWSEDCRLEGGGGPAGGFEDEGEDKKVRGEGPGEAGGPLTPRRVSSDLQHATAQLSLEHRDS
# In short: (§1)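 Binding signal is given per hexamer as its read frequency for a factor divided by its frequency in the tag-only sample. GST-fused human transcription factors were expressed in yeast, captured on glutathione beads, barcoded with DNA and pooled with that sample, then incubated with 200 nmole of a 16-mer random double-stranded DNA library in Tris/NaCl/DTT/glycerol buffer for 30 min at room temperature. The pools were then washed, crosslinked, proximity-ligated, amplified by PCR and sequenced on an Illumina NextSeq500.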
# ETV3L = biological target: T2, ETV3L (Homo sapiens, UniProt Q6ZN32 1-361)
# T2 sequence: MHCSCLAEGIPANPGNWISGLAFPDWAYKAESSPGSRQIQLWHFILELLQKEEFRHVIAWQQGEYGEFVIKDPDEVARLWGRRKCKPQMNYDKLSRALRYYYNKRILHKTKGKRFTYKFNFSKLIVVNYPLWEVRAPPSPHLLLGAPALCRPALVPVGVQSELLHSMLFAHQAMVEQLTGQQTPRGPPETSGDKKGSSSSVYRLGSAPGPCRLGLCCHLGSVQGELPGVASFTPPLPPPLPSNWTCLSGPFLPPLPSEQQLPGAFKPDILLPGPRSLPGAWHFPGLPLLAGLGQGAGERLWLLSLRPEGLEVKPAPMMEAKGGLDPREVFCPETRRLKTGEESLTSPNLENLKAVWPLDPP
# In short: as §1
# ETS2 = biological target: T3, ETS2 (Homo sapiens, UniProt P15036 1-469)
# T3 sequence: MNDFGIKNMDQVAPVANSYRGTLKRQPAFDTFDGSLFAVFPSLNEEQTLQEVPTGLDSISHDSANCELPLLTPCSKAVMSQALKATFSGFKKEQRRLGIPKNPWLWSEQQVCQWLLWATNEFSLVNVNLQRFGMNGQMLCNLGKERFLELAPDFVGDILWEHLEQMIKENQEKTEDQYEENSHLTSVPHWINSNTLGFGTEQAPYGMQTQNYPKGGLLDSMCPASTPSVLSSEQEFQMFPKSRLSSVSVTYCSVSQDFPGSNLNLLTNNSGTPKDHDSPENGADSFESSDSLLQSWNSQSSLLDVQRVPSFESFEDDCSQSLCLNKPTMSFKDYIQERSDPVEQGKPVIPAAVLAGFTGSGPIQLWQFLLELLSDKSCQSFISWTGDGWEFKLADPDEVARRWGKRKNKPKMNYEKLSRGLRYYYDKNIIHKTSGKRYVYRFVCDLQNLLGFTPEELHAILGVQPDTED
# In short: as §1
# SPDEF = biological target: T4, SPDEF (Homo sapiens, UniProt O95238 1-335)
# T4 sequence: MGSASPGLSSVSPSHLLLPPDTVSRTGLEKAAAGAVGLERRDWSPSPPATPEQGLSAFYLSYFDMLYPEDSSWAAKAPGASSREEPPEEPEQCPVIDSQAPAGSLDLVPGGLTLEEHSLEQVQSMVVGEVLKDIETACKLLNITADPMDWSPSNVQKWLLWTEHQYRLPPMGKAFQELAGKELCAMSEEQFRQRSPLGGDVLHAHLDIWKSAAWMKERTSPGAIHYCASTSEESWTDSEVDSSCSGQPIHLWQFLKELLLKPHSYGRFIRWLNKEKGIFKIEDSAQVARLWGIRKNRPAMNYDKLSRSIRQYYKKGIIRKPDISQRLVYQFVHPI
# In short: as §1
# ETV7 = biological target: T5, ETV7 (Homo sapiens, UniProt Q9Y603 1-341)
# T5 sequence: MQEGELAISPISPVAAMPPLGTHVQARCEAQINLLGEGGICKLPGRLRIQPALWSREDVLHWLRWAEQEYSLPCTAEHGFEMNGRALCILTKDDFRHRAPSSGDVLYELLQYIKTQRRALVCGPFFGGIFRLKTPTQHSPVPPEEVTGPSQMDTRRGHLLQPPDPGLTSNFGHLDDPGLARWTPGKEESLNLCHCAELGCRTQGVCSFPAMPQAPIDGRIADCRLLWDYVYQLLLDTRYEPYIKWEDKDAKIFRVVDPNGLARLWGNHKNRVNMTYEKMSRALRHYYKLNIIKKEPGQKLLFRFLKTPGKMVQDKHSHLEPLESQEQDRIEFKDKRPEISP
# In short: as §1
# ELF5 = biological target: T6, ELF5 (Homo sapiens, UniProt Q9UKW6-2 1-255)
# T6 sequence: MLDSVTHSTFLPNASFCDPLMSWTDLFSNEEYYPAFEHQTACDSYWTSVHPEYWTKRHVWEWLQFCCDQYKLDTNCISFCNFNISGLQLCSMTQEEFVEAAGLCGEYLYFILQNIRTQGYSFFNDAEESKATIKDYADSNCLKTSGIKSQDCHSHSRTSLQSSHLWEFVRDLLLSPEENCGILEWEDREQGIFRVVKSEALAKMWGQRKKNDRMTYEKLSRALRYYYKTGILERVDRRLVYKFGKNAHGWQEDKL
# In short: as §1
# ETV3 = biological target: T7, ETV3 (Homo sapiens, UniProt P41162-2 1-143)
# T7 sequence: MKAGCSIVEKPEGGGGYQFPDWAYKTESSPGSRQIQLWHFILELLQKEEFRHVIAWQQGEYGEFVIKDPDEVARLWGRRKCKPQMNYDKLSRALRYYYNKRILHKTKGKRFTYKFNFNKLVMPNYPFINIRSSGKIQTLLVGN
# In short: as §1
# ETV6 = ETV6 (Homo sapiens, UniProt P41212 1-452)
# In short: as §1
# Chain of ETV6 (P41212 whole entry): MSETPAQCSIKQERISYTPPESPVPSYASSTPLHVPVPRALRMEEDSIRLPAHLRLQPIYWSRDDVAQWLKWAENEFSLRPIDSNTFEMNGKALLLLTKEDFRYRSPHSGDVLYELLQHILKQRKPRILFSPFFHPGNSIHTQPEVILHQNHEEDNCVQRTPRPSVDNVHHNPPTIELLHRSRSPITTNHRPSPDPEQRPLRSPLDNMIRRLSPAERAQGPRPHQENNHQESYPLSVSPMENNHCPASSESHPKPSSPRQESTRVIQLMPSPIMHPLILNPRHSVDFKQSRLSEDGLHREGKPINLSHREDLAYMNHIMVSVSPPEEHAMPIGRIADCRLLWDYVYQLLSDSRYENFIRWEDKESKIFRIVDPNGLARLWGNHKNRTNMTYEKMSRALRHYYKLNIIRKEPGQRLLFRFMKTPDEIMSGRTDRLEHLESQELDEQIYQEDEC
Sequence,binding signal (ERF),binding signal (ETV3L),binding signal (ETS2),binding signal (SPDEF),binding signal (ETV7),binding signal (ELF5),binding signal (ETV3),binding signal (ETV6)
GTTACT,"1.24 fold enrichment (6-mer frequency, TF over GST control)","1.1 fold enrichment (6-mer frequency, TF over GST control)","1.21 fold enrichment (6-mer frequency, TF over GST control)","1.18 fold enrichment (6-mer frequency, TF over GST control)","1.25 fold enrichment (6-mer frequency, TF over GST control)","1.17 fold enrichment (6-mer frequency, TF over GST control)","1.28 fold enrichment (6-mer frequency, TF over GST control)","1.21 fold enrichment (6-mer frequency, TF over GST control)"
CGTATG,"1.02 fold enrichment (6-mer frequency, TF over GST control)","1.07 fold enrichment (6-mer frequency, TF over GST control)","1.11 fold enrichment (6-mer frequency, TF over GST control)","1.05 fold enrichment (6-mer frequency, TF over GST control)","1.03 fold enrichment (6-mer frequency, TF over GST control)","1.04 fold enrichment (6-mer frequency, TF over GST control)","1.13 fold enrichment (6-mer frequency, TF over GST control)","1.02 fold enrichment (6-mer frequency, TF over GST control)"
CACTGC,"1.38 fold enrichment (6-mer frequency, TF over GST control)","1.59 fold enrichment (6-mer frequency, TF over GST control)","1.4 fold enrichment (6-mer frequency, TF over GST control)","1.42 fold enrichment (6-mer frequency, TF over GST control)","1.42 fold enrichment (6-mer frequency, TF over GST control)","1.23 fold enrichment (6-mer frequency, TF over GST control)","1.26 fold enrichment (6-mer frequency, TF over GST control)","1.41 fold enrichment (6-mer frequency, TF over GST control)"
TATAAC,"1.18 fold enrichment (6-mer frequency, TF over GST control)","1.21 fold enrichment (6-mer frequency, TF over GST control)","1.25 fold enrichment (6-mer frequency, TF over GST control)","1.25 fold enrichment (6-mer frequency, TF over GST control)","1.26 fold enrichment (6-mer frequency, TF over GST control)","1.25 fold enrichment (6-mer frequency, TF over GST control)","1.25 fold enrichment (6-mer frequency, TF over GST control)","1.19 fold enrichment (6-mer frequency, TF over GST control)"
TGTACA,"1.28 fold enrichment (6-mer frequency, TF over GST control)","1.23 fold enrichment (6-mer frequency, TF over GST control)","1.24 fold enrichment (6-mer frequency, TF over GST control)","1.67 fold enrichment (6-mer frequency, TF over GST control)","1.36 fold enrichment (6-mer frequency, TF over GST control)","1.12 fold enrichment (6-mer frequency, TF over GST control)","1.17 fold enrichment (6-mer frequency, TF over GST control)","1.29 fold enrichment (6-mer frequency, TF over GST control)"
TTCATC,"1.21 fold enrichment (6-mer frequency, TF over GST control)","1.24 fold enrichment (6-mer frequency, TF over GST control)","1.17 fold enrichment (6-mer frequency, TF over GST control)","1.36 fold enrichment (6-mer frequency, TF over GST control)","1.25 fold enrichment (6-mer frequency, TF over GST control)","1.23 fold enrichment (6-mer frequency, TF over GST control)","1.26 fold enrichment (6-mer frequency, TF over GST control)","1.23 fold enrichment (6-mer frequency, TF over GST control)"
CTTTTA,"1.39 fold enrichment (6-mer frequency, TF over GST control)","1.42 fold enrichment (6-mer frequency, TF over GST control)","1.32 fold enrichment (6-mer frequency, TF over GST control)","1.18 fold enrichment (6-mer frequency, TF over GST control)","1.42 fold enrichment (6-mer frequency, TF over GST control)","1.21 fold enrichment (6-mer frequency, TF over GST control)","1.4 fold enrichment (6-mer frequency, TF over GST control)","1.31 fold enrichment (6-mer frequency, TF over GST control)"
GGAAAC,"1.19 fold enrichment (6-mer frequency, TF over GST control)","1.32 fold enrichment (6-mer frequency, TF over GST control)","1.3 fold enrichment (6-mer frequency, TF over GST control)","1.29 fold enrichment (6-mer frequency, TF over GST control)","1.34 fold enrichment (6-mer frequency, TF over GST control)","1.7 fold enrichment (6-mer frequency, TF over GST control)","1.42 fold enrichment (6-mer frequency, TF over GST control)","1.66 fold enrichment (6-mer frequency, TF over GST control)"
TAATGG,"1.17 fold enrichment (6-mer frequency, TF over GST control)","1.23 fold enrichment (6-mer frequency, TF over GST control)","1.28 fold enrichment (6-mer frequency, TF over GST control)","1.22 fold enrichment (6-mer frequency, TF over GST control)","1.2 fold enrichment (6-mer frequency, TF over GST control)","1.32 fold enrichment (6-mer frequency, TF over GST control)","1.28 fold enrichment (6-mer frequency, TF over GST control)","1.31 fold enrichment (6-mer frequency, TF over GST control)"
CTGTTG,"1.17 fold enrichment (6-mer frequency, TF over GST control)","1.07 fold enrichment (6-mer frequency, TF over GST control)","1.21 fold enrichment (6-mer frequency, TF over GST control)","1.12 fold enrichment (6-mer frequency, TF over GST control)","1.05 fold enrichment (6-mer frequency, TF over GST control)","1.09 fold enrichment (6-mer frequency, TF over GST control)","1.21 fold enrichment (6-mer frequency, TF over GST control)","1.08 fold enrichment (6-mer frequency, TF over GST control)"
ACTGTT,"1.19 fold enrichment (6-mer frequency, TF over GST control)","1.09 fold enrichment (6-mer frequency, TF over GST control)","1.13 fold enrichment (6-mer frequency, TF over GST control)","1.04 fold enrichment (6-mer frequency, TF over GST control)","1.01 fold enrichment (6-mer frequency, TF over GST control)","1.22 fold enrichment (6-mer frequency, TF over GST control)","1.2 fold enrichment (6-mer frequency, TF over GST control)","1.2 fold enrichment (6-mer frequency, TF over GST control)"
CTGCAC,"1.11 fold enrichment (6-mer frequency, TF over GST control)","1.16 fold enrichment (6-mer frequency, TF over GST control)","1.12 fold enrichment (6-mer frequency, TF over GST control)","1.17 fold enrichment (6-mer frequency, TF over GST control)","1.05 fold enrichment (6-mer frequency, TF over GST control)","1.1 fold enrichment (6-mer frequency, TF over GST control)","1.23 fold enrichment (6-mer frequency, TF over GST control)","1.24 fold enrichment (6-mer frequency, TF over GST control)"
ATAAAC,"1.19 fold enrichment (6-mer frequency, TF over GST control)","1.18 fold enrichment (6-mer frequency, TF over GST control)","1.18 fold enrichment (6-mer frequency, TF over GST control)","1.16 fold enrichment (6-mer frequency, TF over GST control)","1.05 fold enrichment (6-mer frequency, TF over GST control)","1.17 fold enrichment (6-mer frequency, TF over GST control)","1.1 fold enrichment (6-mer frequency, TF over GST control)","1.19 fold enrichment (6-mer frequency, TF over GST control)"
CATGAT,"1 fold enrichment (6-mer frequency, TF over GST control)","1.13 fold enrichment (6-mer frequency, TF over GST control)","1.07 fold enrichment (6-mer frequency, TF over GST control)","1.01 fold enrichment (6-mer frequency, TF over GST control)","1.02 fold enrichment (6-mer frequency, TF over GST control)","1.1 fold enrichment (6-mer frequency, TF over GST control)","1.09 fold enrichment (6-mer frequency, TF over GST control)","1.09 fold enrichment (6-mer frequency, TF over GST control)"
CAACGA,"1.05 fold enrichment (6-mer frequency, TF over GST control)","1.08 fold enrichment (6-mer frequency, TF over GST control)","1.11 fold enrichment (6-mer frequency, TF over GST control)","1.01 fold enrichment (6-mer frequency, TF over GST control)","1.05 fold enrichment (6-mer frequency, TF over GST control)","1.01 fold enrichment (6-mer frequency, TF over GST control)","1.07 fold enrichment (6-mer frequency, TF over GST control)","1.04 fold enrichment (6-mer frequency, TF over GST control)"
